Compounds with a hit are over-represented: about 0.92% of the library has one in this group of screens.
RecA splice inh: blocks M. tuberculosis RecA intein splicing; P9WHJ3; cell-free RecA intein splicing, fluorescence; inhibition, % (test concentration not listed); 290,000 compounds, 0.75% hits; in the data active means inhibition above about 30%; inconclusive means no clear call, values can overlap the other calls;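 further: 0% = vehicle wells and 100% = reference inhibitor control wells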
Target sequence (P9WHJ3 whole entry, looked up, canonical isoform): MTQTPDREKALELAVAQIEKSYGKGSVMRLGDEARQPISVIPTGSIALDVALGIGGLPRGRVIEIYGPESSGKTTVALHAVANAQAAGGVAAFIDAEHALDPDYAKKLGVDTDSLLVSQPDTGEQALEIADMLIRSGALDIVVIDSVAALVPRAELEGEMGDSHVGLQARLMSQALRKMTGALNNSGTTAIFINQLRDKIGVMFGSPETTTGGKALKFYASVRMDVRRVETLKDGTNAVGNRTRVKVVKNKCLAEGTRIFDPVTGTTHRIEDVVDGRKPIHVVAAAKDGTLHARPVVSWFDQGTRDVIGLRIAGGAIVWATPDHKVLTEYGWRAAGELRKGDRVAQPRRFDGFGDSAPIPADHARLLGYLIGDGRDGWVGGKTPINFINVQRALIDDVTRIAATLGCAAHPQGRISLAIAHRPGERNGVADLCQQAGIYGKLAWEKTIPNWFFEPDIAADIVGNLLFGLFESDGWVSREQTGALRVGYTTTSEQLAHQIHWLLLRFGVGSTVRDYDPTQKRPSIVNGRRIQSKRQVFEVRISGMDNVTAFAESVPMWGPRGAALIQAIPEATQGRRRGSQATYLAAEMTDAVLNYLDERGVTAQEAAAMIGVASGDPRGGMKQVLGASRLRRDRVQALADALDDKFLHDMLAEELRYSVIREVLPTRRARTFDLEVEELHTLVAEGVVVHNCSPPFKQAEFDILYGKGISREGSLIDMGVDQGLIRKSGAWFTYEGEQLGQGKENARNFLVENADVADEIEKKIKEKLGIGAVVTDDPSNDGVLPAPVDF
UGM FP inh: blocks M. tuberculosis UGM enzyme. P9WIQ1. purified UGM, fluorescence polarization probe displacement. inhibition, % at 10 µM. 320,000 compounds, 0.06% hits. AID 504406; in the data active means inhibition above about 10%, passing the limit was not always enough; inconclusive means no clear call, values can overlap the other calls
Mtb hypoxia rep: reduces hypoxia-regulated biosensor signal in M. tuberculosis; M. tuberculosis hypoxia-regulated fluorescent reporter, fluorescence; fluorescence inhibition, % (concentration not given with the values); 300,000 compounds, 0.1% hits; AID 1159583; in the data active means fluorescence inhibition mostly above about 23%, no sharp cut-off; inactive means mostly below about 17%
Rv3671c protease: inhibitors of M. tuberculosis serine protease Rv3671c; P9WHR9; inhibition, % at 5.96 µM; 320,000 compounds, 0.048% hits; AID 2606; in the data active means inhibition above about 38%;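 further: extracellular domain of Rv3671c used as enzyme; 0% = enzyme with DMSO and 100% = no enzyme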
FadD28 binding: inhibitors of Mycobacterium tuberculosis FadD28 bisubstrate binding; FadD28 bisubstrate probe binding, fluorescence polarization; inhibition, % at 12.5 µM; 360,000 compounds, 0.22% hits; AID 588549; in the data active means inhibition above about 8.5%, passing the limit was not always enough; inconclusive means no clear call, values can overlap the other calls
Mtb betalactam: beta-lactam sensitization of Mtb H37Rv; M. tuberculosis H37Rv growth with meropenem, percent inhibition; inhibition, % at 25 µM; 330,000 compounds, 0.27% hits; AID 434955;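 further: growth measured after seven days incubation then overnight dye step; 0% = bacteria only wells and 100% = bacteria with antibiotic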
GFP chromo cs: counter-screen GFP chromophore formation inhibition; shares compounds with RecA splice inh; cell-free GFP chromophore formation, fluorescence; EC50, µM; 2,100 compounds, 83% hits; AID 434968
* marks the source's active call; other numbers are inactive results; i = inactive; ? = inconclusive; · = no result shown. Unless noted, how the calls were made is not given here.

SMILES | RecA splice inh | UGM FP inh | Mtb hypoxia rep | Rv3671c protease | FadD28 binding | Mtb betalactam | GFP chromo cs
CSc1nc(N)c2c(n1)OC(N)=C(C#N)C2c1cccnc1 (stereo not drawn) | 1 | -1 | -3 | -2 | 0 | -1 | ·
CCN(CC)S(=O)(=O)c1ccc(NN=C(C#N)C#N)cc1 | 38* | 0 | · | 8 | 0 | -5 | 27*
COc1cc2c(cc1OC)-c1c(OC)c(OC)cc3c1C(C2)N(C)CC3 (stereo not drawn) | 71* | -1 | · | -52 | 0 | -5 | 4.3*
Oc1c(Cl)cc(Cl)cc1C=Nc1ccccc1N1CCCC1 | -18 | 0 | · | 7 | · | 1 | ·
COc1ccc(/C=N/n2c(-c3ccco3)nc3ccccc3c2=O)cc1 | -2 | 5 | · | -1 | -1 | -1 | ·
O=C(NN=Cc1cc(Br)c(O)c(Br)c1O)c1ccc2c(c1)OCCO2 | · | · | 8 | · | · | · | ·
COc1ccc(NC(=O)/C(Cl)=C(/Cl)S(=O)Cc2ccccc2)cn1 (stereo not drawn) | 78* | -3 | · | -3 | -1 | 100 | 6.6*
O=C(Nc1ccc(N2CCOCC2)cc1)c1cc(-c2ccncc2)nc2ccccc12 | 0 | -3 | -10 | 0 | -3 | -3 | ·
O=C(CCl)N(Cc1ccccc1)c1ccccc1 | 73* | 1 | · | 3 | -4 | -5 | 24*
CC1(CC(=O)N/N=C/c2ccc(OCc3ccc(Cl)cc3Cl)cc2)OCCCO1 | 39* | 3 | · | -11 | -3 | -2 | ·
O=C(OCC#CCSc1nnc(-c2ccccc2)o1)c1ccco1 | 4 | -1 | · | 0 | -2 | 99 | ·
O=C(NC1(O)C(=O)c2ccccc2C1=O)c1ccccc1 | 50* | 2 | · | -116 | -2 | 1 | 16*
CC1=NN(c2ccccc2)C(=O)/C1=C\c1cn(CCC#N)nc1-c1ccc(Cl)cc1 | 37* | -1 | · | -122 | -4 | 10 | 10*
Cc1c(C)n(C)c2ccc(C(=O)NCCCN3CCN(C)CC3)cc12 | 3 | -1 | 2 | -3 | 0 | 6 | ·
O=[N+]([O-])c1cc([N+](=O)[O-])c2oc(-c3ccccc3)c(Br)c2c1O | 30* | · | 5 | · | 26* | · | >38
CCCCN(CC)C(=O)c1cc2cc3ccc(OC)cc3nc2o1 | 1 | 1 | 24 | -17 | -2 | 77 | ·
O=[N+]([O-])c1ccc(O)c2cccnc12 | · | 2 | 6 | -5 | 0 | 1 | ·
CS(=O)(=O)N1CCC(Oc2ccccc2C(=O)N2CCCCC2CO)CC1 (stereo not drawn) | 48* | 3 | 3 | 5 | -2 | 0 | >38
Cc1noc2ncnc(Sc3ccccc3Cl)c12 | 45* | 2 | · | 1 | -1 | 100 | 38*
CCOCCCn1c(C)nc2c(c1=O)c1nc3ccccc3nc1n2-c1ccc2c(c1)OCCO2 | 3 | 1 | -15 | 5 | · | 5 | ·
COc1ccc(/C=N/NC(=O)CN(Cc2ccccc2)S(=O)(=O)c2ccc3c(c2)OCCO3)cc1 | 4 | -1 | · | -19 | -2 | 5 | ·
O=C(N/N=C/c1cccnc1)c1cc2c(ccc3ccccc32)o1 | -13 | 1 | · | -7 | -5 | 5 | ·
COc1ccc2c3c([nH]c2c1)C(C)=NCC3 | i | -2 | 9 | -4 | -6 | 1 | ·
Cc1ccc(-n2nc(C(=O)NN)c(C)c(C#N)c2=O)cc1Cl | 11 | -1 | · | -4 | -1 | -3 | ·
COC(=O)c1c(NC(=O)C2C3C=CC(CC3)C2C(=O)O)sc(C)c1C (stereo not drawn) | -5 | 3 | 1 | -2 | -1 | 14 | ·
SMILES | RecA splice inh | UGM FP inh | Mtb hypoxia rep | Rv3671c protease | FadD28 binding | Mtb betalactam | GFP chromo cs
CC(C)(C)c1cc[n+](C2=C([O-])c3ccccc3C(=O)/C2=N\S(=O)(=O)c2cccs2)cc1 | 78* | 1 | 10 | -68 | 0 | -3 | 0.96*
CCOC(=O)c1cc2cc3ccccc3cc2[nH]1 | 44* | -2 | -2 | -14 | -2 | 10 | >38
COc1ccc(Nc2cnn(-c3nc4ccccc4s3)c(=O)c2Cl)cc1 | 47* | 0 | 5 | -3 | -5 | 22 | 6.7*
CCCc1[nH][nH]c(=O)c1C(c1ccccc1)C(C#N)C#N (stereo not drawn) | 62* | 3 | 6 | 9 | -4 | -3 | 20*
Cc1ccc(C2=NOC(=O)/C2=C\C=C\c2ccccc2)cc1 | 1 | · | 0 | · | -3 | · | ·
COc1cc(C(c2c(C)[nH][nH]c2=O)c2c(C)[nH][nH]c2=O)ccc1OCc1ccc([N+](=O)[O-])cc1 | 95* | -1 | 12 | 1 | -2 | 0 | 0.35*
Fc1cccc(/C=N/Nc2nncc3ccccc23)c1 | -1 | 0 | · | -18 | 1 | 2 | ·
Cc1ccc(NC(=O)CNc2ccccc2N2CCCC2=O)cc1S(=O)(=O)N1CCOCC1 | · | · | 6 | · | 21* | · | ·
O=C1C(Cl)=C(NS(=O)(=O)c2ccc([N+](=O)[O-])cc2)C(=O)c2ccccc21 | 73* | 1 | 17 | 2 | 1 | 0 | 3.6*
O=C(NCCO)C(=O)Nc1cc2c3c(c1)CC(=O)N3CCC2 | 21 | 4 | -6 | -6 | -3 | 0 | ·
CCN(CC)CCNC(=O)c1cccc(NC(=O)C(=O)c2ccccc2NC(C)=O)c1 | · | 0 | 8 | -6 | -1 | -4 | ·
Cc1cc(NC(=O)Cn2cc([N+](=O)[O-])cn2)no1 | 1 | 2 | -6 | -7 | -1 | -1 | ·
CC(C)(C)C1CCc2onc(C(=O)NCc3ccc(F)cc3)c2C1 (stereo not drawn) | -3 | 2 | 11 | -3 | -2 | ? | ·
CCOC(=O)N/N=C\c1ccc(OC(=O)c2ccco2)cc1 | 34* | -1 | · | 4 | -4 | 60 | >38
CC(C)(C)N1CC2([N+](=O)[O-])CN(C(C)(C)C)CC([N+](=O)[O-])(C1)C2 | 0 | 3 | · | -1 | -6 | 6 | ·
O=C(CCl)N(Cc1cc(=O)[nH]c2ccccc12)c1ccccc1 | 69* | 0 | · | 1 | -2 | 90 | 11*
CCOC(=O)N1CCN(C(=O)CNC2CCCCCCC2)CC1 | -2 | 2 | 14 | 6 | -5 | 0 | ·
Cn1cnc([N+](=O)[O-])c1S(=O)(=O)c1ccc(Cl)cc1 | 61* | · | 18 | · | 0 | · | 39*
CCCCNC(=O)c1sc(=S)n2c1[nH]c(=O)c1ccc(C(=O)NCCc3ccc(OC)c(OC)c3)cc12 | 4 | 4 | -7 | -6 | 0 | 59 | ·
CCCCCCCCOC(=O)c1c(CSC(=N)N)n(C)c2cc(Br)c(OC(C)=O)cc12 | 90* | -2 | · | 13 | -13 | 94 | 2.4*
CC1=NNC(=O)C1Cc1ccccc1C (stereo not drawn) | 95* | 1 | 10 | -2 | 0 | -3 | 0.74*
COC(=O)C1CCN(C(=O)NC(C)(C)C)CC1 | 0 | -1 | 7 | 6 | -4 | -17 | ·
CCC(C)NC(=S)Nc1ccc(F)cc1 (stereo not drawn) | 0 | 3 | -9 | 2 | -4 | -14 | ·
COc1ccc(C(c2c(C)[nH][nH]c2=O)c2c(C)[nH][nH]c2=O)cc1Br | 98* | 0 | 9 | -7 | -1 | -3 | 0.59*

High-throughput results deposited in PubChem by several laboratories.
